# Laboratory results reported in PubChem BioAssay (NCI).
# Compounds without any hit were thinned out: in the full panel of roughly 83,000, 20% have a hit.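 Single-dose data. Exposure time 48 hours. Values below 10 considered active.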 A number with no mark means an inactive call. Activity calls are given as the source filed them.
# Columns and labels:
# Test in all cases: NCI-60 one-dose screen, 48 h (100 = growth as untreated, 0 = no growth, -100 = all killed)
# Settings in all cases: 10 µM unless noted
# SR leukemia = tested on: SR leukemia
# RPMI-8226 leukemia = tested on: RPMI-8226 leukemia
# OVCAR-8 ovarian = tested on: OVCAR-8 ovarian
# OVCAR-5 ovarian = tested on: OVCAR-5 ovarian
# OVCAR-4 ovarian = tested on: OVCAR-4 ovarian
# SK-OV-3 ovarian = tested on: SK-OV-3 ovarian
# IGROV1 ovarian = tested on: IGROV1 ovarian
# OVCAR-3 ovarian = tested on: OVCAR-3 ovarian
# NCI/ADR-RES ovarian = tested on: NCI/ADR-RES ovarian
SMILES,growth (SR leukemia),growth (RPMI-8226 leukemia),growth (OVCAR-8 ovarian),growth (OVCAR-5 ovarian),growth (OVCAR-4 ovarian),growth (SK-OV-3 ovarian),growth (IGROV1 ovarian),growth (OVCAR-3 ovarian),growth (NCI/ADR-RES ovarian)
CNC(=O)c1cc(Oc2ccc(NC(=O)Nc3ccc(Cl)c(C(F)(F)F)c3)c(F)c2)ccn1,-32.6% (active),-34% (active),-1.84% (active),3.12% (active),8.63% (active),-16.7% (active),-20.8% (active),0.719% (active),-14.3% (active)
CC(=O)NCC(=O)N1[C@@H]2CC[C@H]1c1ccc(Nc3ncc(C(F)(F)F)c(NC4CCC4)n3)cc12,2.18% [2.5 µM] (active),71.4% [2.5 µM],55.3% [2.5 µM],32.4% [2.5 µM],64.4% [2.5 µM],15.9% [2.5 µM],31.5% [2.5 µM],67.8% [2.5 µM],59.7% [2.5 µM]
O=c1[nH]c([C@@H]2CCCN2)nc2c1oc1ccc(Cl)cc12,34.1%,86.6%,72.9%,49.8%,84.5%,24%,81.3%,65%,82.9%
CC1(C)NC(=O)c2[nH]c3c(Cl)c(Cl)ccc3c2C1C#N (configuration not stated),67.5%,69.6%,89.2%,85.2%,60.7%,100%,100%,82.4%,85%
Cc1ccc(NC(=O)Nc2ccc(Nc3ncnc4sc5c(c34)CCOC5)cc2)cc1Cl,89%,105%,91.9%,114%,121%,73.4%,99.1%,102%,106%
NC1(C(=O)N[C@@H](CCO)c2ccc(Cl)cc2)CCN(c2ncnc3[nH]ccc23)CC1,23.7%,80%,76.4%,51.6%,64.9%,-6.71% (active),3.26% (active),61.3%,90.7%
O=C1NC(=O)/C(=C/c2ccc3nccc(-c4ccncc4)c3c2)S1,-26.5% (active),-16.5% (active),-18.8% (active),-30.1% (active),-22.7% (active),-60.3% (active),-60.1% (active),-30.4% (active),-14.6% (active)
Cc1cc(-c2cc(OC(=O)c3ccccc3)ccc2Cl)cc2nnc(Nc3ccc(OCCN4CCCC4)cc3)nc12,0.433% (active),74.4%,68.6%,81%,-40.5% (active),52.6%,69.4%,86.3%,110%
Cc1cc(Nc2nc(N[C@@H](C)c3ncc(F)cn3)ncc2Cl)n[nH]1,7% (active),89.9%,88.1%,59.8%,91.6%,75.3%,45%,93.3%,87.5%
CNS(=O)(=O)Nc1nccc(Cc2c(C)c3ccc(Oc4ncccn4)cc3oc2=O)c1F,58.3%,55.3%,63.2%,20.4%,55%,53.3%,28.7%,76.2%,70.6%
O=C(c1c(F)ccc(NS(=O)(=O)N2CC[C@@H](F)C2)c1F)c1c[nH]c2ncc(-c3cnc(C4CC4)nc3)cc12,21.6%,36.3%,31.7%,58.3%,64.2%,3.3% (active),17%,69.4%,102%
CCc1cnn2c(NCc3ccc[n+]([O-])c3)cc(N3CCCC[C@H]3CCO)nc12,-17.3% (active),-16.2% (active),-6.3% (active),4.89% (active),-9.21% (active),-17.8% (active),5.6% (active),12.3%,-0.875% (active)
Cn1cnc2c(F)c(Nc3ccc(Br)cc3Cl)c(C(=O)NOCCO)cc21,75%,69.9%,66.4%,7.92% (active),65.5%,51.5%,25.3%,106%,68.6%
CC[C@@H]1C(=O)N(C)c2cnc(Nc3ccc(C(=O)NC4CCC(N5CCN(CC6CC6)CC5)CC4)cc3OC)nc2N1C(C)C (some centres not stated),-11.5% (active),-42.8% (active),1.34% (active),22.5%,24.8%,-68.8% (active),-18.5% (active),-13.8% (active),25.8%
CC(C)CC(=O)Nc1n[nH]c2c1CN(C(=O)C1CCN(C)CC1)C2(C)C,2.42% (active),3.37% (active),15.4%,8.63% (active),33.5%,-1.71% (active),15.4%,18.3%,96.1%
CCN1CCN(Cc2ccc(-c3cc4c(N[C@H](C)c5ccccc5)ncnc4[nH]3)cc2)CC1,21.2%,55.9%,35.6%,8.61% (active),76.2%,-7.56% (active),-1.26% (active),56.8%,46.7%
CCCCCCCCCCCC[n+]1ccccc1,-20.7% (active),-39.2% (active),0.812% (active),14.6%,14.9%,-1.15% (active),-37.5% (active),-32.9% (active),75.4%
COCCN1CCN(Cc2ccc(-c3n[nH]c4c3C(=O)c3c(NC(=O)NN5CCOCC5)cccc3-4)cc2)CC1,-10.3% (active),-37.4% (active),-13.4% (active),9.54% (active),-0.503% (active),-7.89% (active),-10.9% (active),9.5% (active),5% (active)
CCCCN1CCCC[C@@H]1C(=O)N[C@H](C(=O)N(C)[C@H](CCc1nc(C(=O)N[C@@H](Cc2ccccc2)C[C@H](C)C(=O)OC)cs1)C(C)C)C(C)C,7.34% (active),7.01% (active),82.6%,95.1%,61.3%,75.4%,50.3%,65.2%,65.4%
Cc1cc(Nc2cc(N3CCN(C)CC3)nc(Sc3ccc(NC(=O)C4CC4)cc3)n2)n[nH]1,16.7%,44.8%,38.6%,29%,77%,27.6%,30.7%,61.5%,73.8%
COC(=O)[C@]12CC[C@@H](C)[C@H](C)[C@@H]1C1=CC[C@@H]3[C@@]4(C)C(c5cnco5)=C[C@@](C)(CO)C4=CC[C@@]3(C)[C@]1(C)CC2,21.1%,26.1%,60.8%,78.8%,40.6%,67.2%,77.6%,50.1%,53.9%
NC1(c2ccc(-c3nc4ccn5c(=O)[nH]nc5c4cc3-c3ccccc3)cc2)CCC1,-23.4% (active),24.7%,51.9%,60.5%,63.2%,3.19% (active),12.6%,39.7%,56.8%
O=C1C=CC2(NN=C(c3ccccc3)N2c2ccccc2)c2cccc(O)c21 (configuration not stated),38.5%,65.5%,62.2%,39.9%,40.8%,91.2%,53.8%,11.3%,42.2%
Clc1nc(Cl)c2ncn(CC#CCn3cnc4c(Cl)nc(Cl)nc43)c2n1,-52.6% (active),-56.6% (active),-34.8% (active),-2.99% (active),-70.8% (active),87.5%,-75.4% (active),-90.9% (active),59.8%
CC[C@@H]1C(=O)N(C)c2cnc(Nc3ccc(C(=O)NC4CCN(C)CC4)cc3OC)nc2N1C1CCCC1,-20.7% (active),-40.6% (active),21.4%,17.3%,35.3%,-64.3% (active),-0.189% (active),13.1%,24%
O=C1CC(c2cccc(F)c2)c2c(n[nH]c2-c2ccc(Cl)cc2)N1 (configuration not stated),89.3%,81.8%,85.9%,84.7%,95.4%,86.4%,101%,100%,93.9%
O=C1C=CC2(NN=C(c3ccccc3)N2c2cccc(Cl)c2)C(Cl)=C1 (configuration not stated),67.3%,58.6%,76%,92.3%,70.5%,70.7%,87.1%,84.9%,89.7%
O=C(Nc1ccc(-c2ccnc(Nc3ccc(N4CCOCC4)cc3)n2)cc1)[C@@H]1CCCN1,4.92% (active),57%,72.2%,76.8%,71.4%,42.6%,60.8%,76.5%,87.3%
